Measurements as given in PubChem BioAssay (NCI).
This is part of a sample that, as a whole, favours compounds with a hit. Of some 83,000 tested, about 20% had one in any assay.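 Step 1: grow cells in 96-well plates. Step 2: add test compound at a single concentration. Step 3: incubate 48 h. Step 4: record percent growth.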 Unmarked numbers belong to inactive results. Activity calls are given as the source filed them. How the source made its calls: active means growth percent below 10; inactive means the rest.

Assays:
Assay in all cases: NCI-60 one-dose screen, 48 h (100 = growth as untreated, 0 = no growth, -100 = all killed)
Conditions in all cases: 10 µM unless noted
[1] = tested on: SR leukemia
[2] = tested on: RPMI-8226 leukemia
[3] = tested on: OVCAR-8 ovarian
[4] = tested on: OVCAR-5 ovarian
[5] = tested on: OVCAR-4 ovarian
[6] = tested on: SK-OV-3 ovarian
[7] = tested on: IGROV1 ovarian
[8] = tested on: HS 578T breast
[9] = tested on: NCI/ADR-RES ovarian

Compound: CNC(=O)c1cc(-n2ccc3cc(NC(=O)Nc4ccc(N5CCN(C)CC5)c(C(F)(F)F)c4)ccc32)ccn1
- growth [1]: -32.6% (active)
- growth [2]: -11.2% (active)
- growth [3]: 97.7%
- growth [4]: 90%
- growth [5]: 84.5%
- growth [6]: 105%
- growth [7]: 91.9%
- growth [8]: 67%
- growth [9]: 98%

Compound: O=C1[C@H]2Cc3c([nH]c4ccccc34)[C@H](c3ccc(Cl)cc3)N2C(=O)CN1C1CCN(CC2CCCCC2)CC1
- growth [1]: -5.73% (active)
- growth [2]: 23.4%
- growth [3]: 74.9%
- growth [4]: 96.1%
- growth [5]: 72.7%
- growth [6]: 93.8%
- growth [7]: 72.2%
- growth [8]: 74.4%
- growth [9]: 68.5%

Compound: CCOC(=O)C(=O)Nc1ccc2c(ccn2C(=O)c2cccc(F)c2)c1
- growth [1]: 96.3%
- growth [2]: 101%
- growth [3]: 93.1%
- growth [4]: 92.4%
- growth [5]: 101%
- growth [6]: 103%
- growth [7]: 103%
- growth [8]: 94.4%
- growth [9]: 100%

Compound: C=C(C=O)[C@@H]1CC[C@]2(C(=O)O)CC[C@]3(C)C(CC[C@@H]4[C@@](C)(CCC#N)[C@H](C(=C)C=O)CC[C@]43C)[C@@H]12 (some centres not stated)
- growth [1]: 0.41% (active)
- growth [2]: -8.52% (active)
- growth [3]: -9.95% (active)
- growth [4]: 127%
- growth [5]: 18.7%
- growth [6]: 126%
- growth [7]: 14.6%
- growth [8]: 47.1%
- growth [9]: 5.79% (active)

Compound: CCN1CCN(c2ccc(NC(=O)Nc3ccc4c(ccn4-c4ccnc(C(=O)NC)c4)c3)cc2C(F)(F)F)CC1
- growth [1]: -2.78% (active)
- growth [2]: 8.67% (active)
- growth [3]: 98.4%
- growth [4]: 89%
- growth [5]: 87%
- growth [6]: 80.6%
- growth [7]: 79.3%
- growth [8]: 34.6%
- growth [9]: 86.5%

Compound: CN1CCC[C@]2(C)[C@H]3CC[C@@H]4[C@@H]5[C@H]6OC[C@@]5(CCC6(C)C)CC[C@@]4(C)[C@]3(C)CC[C@H]2C1(C)C
- growth [1]: 5.47% (active)
- growth [2]: 30.2%
- growth [3]: 22.3%
- growth [4]: 103%
- growth [5]: 86.9%
- growth [6]: 118%
- growth [7]: 77.8%
- growth [8]: 99%
- growth [9]: 95.5%

Compound: Cn1cc(-c2nn3cc(-c4ccncc4)nc3s2)c2cc(F)ccc21
- growth [1]: 1.87% (active)
- growth [2]: 55.3%
- growth [3]: 58.6%
- growth [4]: 100%
- growth [5]: 72.8%
- growth [6]: 92.7%
- growth [7]: 64.9%
- growth [8]: 86.7%
- growth [9]: 78.7%

Compound: NS(=O)(=O)c1cccc(Nc2nc(SCC(=O)c3ccc(Cl)cc3)nc3c2CCC3)c1
- growth [1]: 98.7%
- growth [2]: 97.3%
- growth [3]: 82.8%
- growth [4]: 103%
- growth [5]: 95.8%
- growth [6]: 95.7%
- growth [7]: 99.8%
- growth [8]: 81%
- growth [9]: 96.7%

Compound: CN1CCN(c2ccc(Nc3nc(NCCNS(=O)(=O)c4ccc(Cl)cc4)c4sccc4n3)cc2)CC1
- growth [1]: 22.7%
- growth [2]: 80.8%
- growth [3]: 101%
- growth [4]: 98.7%
- growth [5]: 84%
- growth [6]: 121%
- growth [7]: 92.9%
- growth [8]: 81.2%
- growth [9]: 100%

Compound: CCCCSC1=C(Cl)CN(c2ccccc2)C1=O
- growth [1]: 71.5%
- growth [2]: 78%
- growth [3]: 102%
- growth [4]: 98.8%
- growth [5]: 107%
- growth [6]: 105%
- growth [7]: 106%
- growth [8]: 98.6%
- growth [9]: 103%

Compound: CN1CCN(c2ccc(C(=O)/C=C/c3cc(F)cc(C(F)(F)F)c3)cc2)CC1
- growth [1]: 17.5%
- growth [2]: 11.2%
- growth [3]: 65.2%
- growth [4]: 115%
- growth [5]: 71.8%
- growth [6]: 109%
- growth [7]: 77.9%
- growth [8]: 100%
- growth [9]: 59%

Compound: CCCCc1nc2c(N)nc3ccccc3c2n1Cc1cccc(CN)c1
- growth [1]: 2.23% (active)
- growth [2]: 42.5%
- growth [3]: 63.9%
- growth [4]: 109%
- growth [5]: 53.6%
- growth [6]: 91.2%
- growth [7]: 62.8%
- growth [8]: 67.2%
- growth [9]: 93.5%

Compound: c1ccc(-c2cn3c(-c4c[nH]c5ccccc45)csc3n2)cc1
- growth [1]: 61.7%
- growth [2]: 31.2%
- growth [3]: 65.5%
- growth [4]: 87.8%
- growth [5]: 61.9%
- growth [6]: 87.3%
- growth [7]: 62.2%
- growth [8]: 68.9%
- growth [9]: 91.8%

Compound: COc1ccc(/C(=N\NC(N)=S)c2ccc(Cl)cc2)cc1OC
- growth [1]: 29.3%
- growth [2]: 45.6%
- growth [3]: 37.8%
- growth [4]: 51.2%
- growth [5]: 60.6%
- growth [6]: 18.3%
- growth [7]: 30.3%
- growth [8]: 3.4% (active)
- growth [9]: 7.07% (active)

Compound: CCc1cc(OC(=O)N2CCN(CCC(C)(COC(C)(C)C)COC(C)(C)C)CC2)ccc1Nc1cc(-c2ccc(-n3cccn3)cc2)[nH]n1
- growth [1]: 37.9%
- growth [2]: 60.5%
- growth [3]: 84.3%
- growth [4]: 89.1%
- growth [5]: 60.8%
- growth [6]: 105%
- growth [7]: 67%
- growth [8]: 68.2%
- growth [9]: 74.5%

Compound: O=C(NCCNc1cc(-c2cn(-c3ccccc3)nc2-c2cccc(O)c2)ccn1)Nc1cc(C(F)(F)F)cc(C(F)(F)F)c1
- growth [1]: 81.3%
- growth [2]: 94.7%
- growth [3]: 98.5%
- growth [4]: 97.3%
- growth [5]: 91.6%
- growth [6]: 104%
- growth [7]: 82.2%
- growth [8]: 93.9%
- growth [9]: 91.9%

Compound: COc1ccc2c(c1)c(/C=N/Nc1ccnc3cc(Cl)ccc13)cn2C
- growth [1]: -22.6% (active)
- growth [2]: -43% (active)
- growth [3]: -66.8% (active)
- growth [4]: -87.3% (active)
- growth [5]: -76.7% (active)
- growth [6]: -89.2% (active)
- growth [7]: -82% (active)
- growth [8]: -53.1% (active)
- growth [9]: -71.1% (active)

Compound: CCn1c2ccc(/C=N/N(C)S(=O)(=O)CCN(C)C)cc2c2cc(/C=N/N(C)S(=O)(=O)CCN(C)C)ccc21
- growth [1]: 2.12% (active)
- growth [2]: 65.2%
- growth [3]: 48.9%
- growth [4]: 82.6%
- growth [5]: 69.2%
- growth [6]: 106%
- growth [7]: 2.68% (active)
- growth [8]: 76.8%
- growth [9]: 54.7%

Compound: O=C(/C=C/c1csc(Br)n1)NO
- growth [1]: 13.8%
- growth [2]: 9.04% (active)
- growth [3]: 22.3%
- growth [4]: 10.7%
- growth [5]: 65.1%
- growth [6]: 38.2%
- growth [7]: 16.7%
- growth [8]: 44.3%
- growth [9]: 1.04% (active)

Compound: N#Cc1nc(-c2ccccc2)oc1N1CCC(C2(C(F)(F)F)N=N2)CC1
- growth [1]: 85.1%
- growth [2]: 97.2%
- growth [3]: 97.6%
- growth [4]: 109%
- growth [5]: 96.4%
- growth [6]: 96.2%
- growth [7]: 108%
- growth [8]: 96.7%
- growth [9]: 102%

Compound: C#C[C@]1(O)CC[C@H]2[C@@H]3CC=C4c5sc(N6CCN(C)CC6)nc5CC[C@]4(C)[C@H]3CC[C@@]21C
- growth [1]: 4.08% (active)
- growth [2]: -13.3% (active)
- growth [3]: 74.2%
- growth [4]: 69.5%
- growth [5]: 75.6%
- growth [6]: 54%
- growth [7]: 63.2%
- growth [8]: 59.8%
- growth [9]: 36.8%

Compound: CN(C)c1ccc(-c2cc(-c3c[nH]c4ccccc34)nc(N)c2C#N)cc1
- growth [1]: 9.16% (active)
- growth [2]: 4.44% (active)
- growth [3]: 25.6%
- growth [4]: 48.8%
- growth [5]: 69.5%
- growth [6]: 30.9%
- growth [7]: 42.2%
- growth [8]: 35.6%
- growth [9]: 14.9%

Compound: COc1ccc(-c2cc(-c3ccc(N4CCOCC4)cc3)n3c(n2)nc2ccccc23)cc1OC
- growth [1]: 70.3%
- growth [2]: 57.5%
- growth [3]: 82.5%
- growth [4]: 108%
- growth [5]: 87.9%
- growth [6]: 118%
- growth [7]: 95.1%
- growth [8]: 98.2%
- growth [9]: 87.9%

Compound: O=[N+]([O-])c1ccc(NC(=S)NNC(=S)Nc2ccc(F)cc2)cc1
- growth [1]: 91%
- growth [2]: 85.6%
- growth [3]: 91.7%
- growth [4]: 89.9%
- growth [5]: 95.7%
- growth [6]: 116%
- growth [7]: 83.5%
- growth [8]: 102%
- growth [9]: 84.2%

Compound: CCc1cc(OC(=O)N2CCC(N3CCCCC3)CC2)ccc1Nc1cc(-c2ccc(-n3cccn3)cc2)[nH]n1
- growth [1]: -9.25% (active)
- growth [2]: 20.9%
- growth [3]: 86.2%
- growth [4]: 87.4%
- growth [5]: 85.3%
- growth [6]: 85.9%
- growth [7]: 56.9%
- growth [8]: 66.8%
- growth [9]: 82.5%

Compound: CC[C@H](CC[C@@H](C)[C@H]1CC[C@H]2[C@@H]3CC(=O)C4=CC(=O)/C(=C/c5ccc([N+](=O)[O-])cc5)C[C@]4(C)[C@H]3CC[C@]12C)C(C)C
- growth [1]: 84.3%
- growth [2]: 83.5%
- growth [3]: 100%
- growth [4]: 105%
- growth [5]: 108%
- growth [6]: 124%
- growth [7]: 111%
- growth [8]: 119%
- growth [9]: 106%

Compound: O=C(CCCCCCN1CC(=O)N2[C@@H](c3cccs3)c3[nH]c4ccccc4c3C[C@H]2C1=O)NO
- growth [1]: 35.6%
- growth [2]: 55%
- growth [3]: 61.7%
- growth [4]: 70.4%
- growth [5]: 95.6%
- growth [6]: 101%
- growth [7]: 94.3%
- growth [8]: 81.1%
- growth [9]: 90.4%

Compound: CCN(CC)c1ccc(/C=N/NC(=O)c2ccc(S(N)(=O)=O)cc2)c(O)c1
- growth [1]: 10.5%
- growth [2]: 38.3%
- growth [3]: 13.1%
- growth [4]: 50%
- growth [5]: 32.6%
- growth [6]: 32.2%
- growth [7]: 17.6%
- growth [8]: 54.3%
- growth [9]: 18%
